For part of these data: Potency and affinity values are given separately. The source made the active and inactive calls. The rule behind the calls is not given here.
Tests used:
[1] = Ebola virus entry assay, green fluorescence channel
[2] = Ebola virus entry assay, blue channel fluorescence
[3] = Ebola virus entry assay, ratio channel
[4] = Ebola virus entry assay, green channel fluorescence
[5] = Ebola virus entry assay, reporter ratio channel; Channel type: primary
[6] = Ebola virus entry assay, blue channel (ratio component)

Measured: efficacy
Throughout, for efficacy: 0% is about no effect.

O=C1OC(OC(=O)c2cccnc2Nc2cccc(C(F)(F)F)c2)c2ccccc21 (stereo not given)
inactive: [1] -25.3% | [2] | [3] | [4] | [5] | [6]

COc1ccc(C(Cl)=C(c2ccc(OC)cc2)c2ccc(OC)cc2)cc1
inactive: [1] 25.3% | [2] | [3] | [4] | [5] | [6]

CC(C)(C)c1nnc(NS(=O)(=O)c2ccc(N)cc2)s1
inactive: [1] -23% | [2] | [3] | [4] | [5] | [6]

C[C@H]1COc2c(C3(N)CC3)c(F)cc3c(=O)c(C(=O)O)cn1c23
inactive: [1] 9.63% | [2] | [3] | [4] | [5] | [6]

c1ccc2[nH]c(-c3cscn3)nc2c1
inactive: [1] -29.7% | [2] | [3] | [4] | [5] | [6]

CC1(C)S[C@@H]2[C@H](N=CN3CCCCCC3)C(=O)N2[C@H]1C(=O)O
inactive: [1] -47.1% | [2] | [3] | [4] | [5] | [6]

NCC1CCC(C(=O)Oc2ccc(CCC(=O)O)cc2)CC1 (stereo not given)
inactive: [1] 32.3% | [2] | [3] | [4] | [5] | [6]

CC(C)=CCNc1ncnc2c1ncn2[C@@H]1O[C@H](CO)[C@@H](O)[C@H]1O
inactive: [1] 38.7% | [2] | [3] | [4] | [5] | [6]

O=C(O)C(Cc1cc(I)c(O)c(I)c1)c1ccccc1 (stereo not given)
inactive: [1] -25.4% | [2] | [3] | [4] | [5] | [6]

C[C@@]12CCC[C@H]1[C@@H]1CC[C@H]3C[C@@H](O)CC[C@]3(C)[C@H]1CC2
inactive: [1] -12.6% | [2] | [3] | [4] | [5] | [6]

O=C1c2ccccc2C(=O)C1c1ccccc1
inactive: [1] 13.2% | [2] | [3] | [4] | [5] | [6]

CC(=O)OCC1=C(C(=O)O)N2C(=O)[C@@H](NC(=O)CSc3ccncc3)[C@H]2SC1
inactive: [1] -6.58% | [2] | [3] | [4] | [5] | [6]

C[C@H]1NCc2cc(-c3ccc4c(=O)c(C(=O)O)cn(C5CC5)c4c3OC(F)F)ccc21
inactive: [1] -19.7% | [2] | [3] | [4] | [5] | [6]

O=C1C(CCS(=O)c2ccccc2)C(=O)N(c2ccccc2)N1c1ccccc1 (stereo not given)
inactive: [1] 28.5% | [2] | [3] | [4] | [5] | [6]

Clc1ccccc1-c1nc(-c2ccncc2)no1
inactive: [1] -9.78% | [2] | [3] | [4] | [5] | [6]

O=C1c2ccccc2S(=O)(=O)N1CCCCN1CCN(c2ncccn2)CC1
inactive: [1] 29.9% | [2] | [3] | [4] | [5] | [6]

CC(=O)N1C[C@H](O)C[C@H]1C(=O)O
inactive: [1] 24.5% | [2] | [3] | [4] | [5] | [6]

O=C(CCN1CCN(CCO)CC1)N1c2ccccc2Sc2ccc(C(F)(F)F)cc21
inactive: [1] 14.8% | [2] | [3] | [4] | [5] | [6]

Nc1ccc(C(=O)NCC(=O)O)cc1
inactive: [1] 34% | [2] | [3] | [4] | [5] | [6]

O=C(O)c1cccnc1Nc1cccc(C(F)(F)F)c1
inactive: [1] -25.4% | [2] | [3] | [4] | [5] | [6]

COC(=O)[C@@H](N)Cc1ccc(O)c(O)c1
inactive: [1] -12% | [2] | [3] | [4] | [5] | [6]

Cc1c(N(C)C)c(=O)n(-c2ccccc2)n1C
inactive: [1] 14.3% | [2] | [3] | [4] | [5] | [6]

O=C(O)C1CCC1
inactive: [1] -19% | [2] | [3] | [4] | [5] | [6]

C[C@@H](O)[C@H](N)C(=O)O
inactive: [1] -9.88% | [2] | [3] | [4] | [5] | [6]

CCCCCCCCCCCCOCCOCCOCCOCCOCCOCCOCCOCCOCCO
inactive: [1] -12.9% | [2] | [3] | [4] | [5] | [6]

CCCc1ncc(C[n+]2ccccc2C)c(N)n1
inactive: [1] -20.5% | [2] | [3] | [4] | [5] | [6]

O=C1c2ccccc2C(=O)C1c1ccc(Br)cc1
inactive: [1] -9.92% | [2] | [3] | [4] | [5] | [6]

COc1ccc2cc(C=O)ccc2c1
inactive: [1] -11.5% | [2] | [3] | [4] | [5] | [6]

NC(=O)CCCCC1CCSS1 (stereo not given)
inactive: [1] 19.1% | [2] | [3] | [4] | [5] | [6]

NC[C@H]1O[C@H](O[C@H]2[C@H](O)[C@@H](O[C@H]3O[C@H](CO)[C@@H](O)[C@H](N)[C@H]3O)[C@H](N)C[C@@H]2N)[C@H](N)[C@@H](O)[C@@H]1O
inactive: [1] -12.5% | [2] | [3] | [4] | [5] | [6]

— PubChem BioAssay (NCATS)
